# From PubChem BioAssay
# aSyn yeast inh – rescues yeast growth from alpha-synuclein toxicity; Yeast expressing alpha-synuclein, growth rescue, BacTiter-Glo, 24 h; Potency, µM (series often up to 46.1 µM), without a hit: at the highest dose growth rescue (activation), hits mostly activators; 0.14% of 370,000 active; AID 652106; also: potency is read from the fitted curve at half-maximal effect; % of control where 0% means no effect; nearly all actives have a fitted effect of over 65% in size
#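 Readout is rescue of growth in alpha-synuclein-expressing yeast, so inhibitors of toxicity appear as activators. Growth after 24 hr at 30 deg C in galactose medium is quantified by luminescence.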
# Anesthetic bind – candidate novel general anesthetic via apoferritin binding; AID 485281; apoferritin/1-aminoanthracene competitive binding, fluorescence; Potency, µM (titrated, usually from 77.5 µM), for the others: at the highest dose activity change, negative = displacement, hits mostly inhibitors; 0.074% of 350,000 active; also: potency is read from the fitted curve at half-maximal effect; % is scaled to controls: 0 for no effect and ±100 for the full control effect; nearly all actives have a fitted effect of over 20% in size
# Target sequence (P02791 2-175 limits assumed): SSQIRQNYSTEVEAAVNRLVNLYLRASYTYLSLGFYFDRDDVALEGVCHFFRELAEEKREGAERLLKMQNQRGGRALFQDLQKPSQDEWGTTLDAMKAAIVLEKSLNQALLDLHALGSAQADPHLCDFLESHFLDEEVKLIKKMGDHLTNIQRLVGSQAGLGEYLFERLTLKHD
#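 Steps: apoferritin (10 uM) was premixed with half-saturated 1-AMA in PBS, compounds were pin-transferred, plates stood 10 min at room temperature, fluorescence was read at 380/535 nm, and curves were fitted with a Hill equation.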
# pAkt inh – blocks phosphorylation of Akt; AID 651550; Neuro2A IGF-stimulated pAkt S473 HTRF, 20 min; hits give low values; 0.32% of 360,000 active; activity change, % for hits at 50 µM; in the data active = activity change below about -80%; inconclusive = mostly about -51% to -80%; also: % is scaled to controls: 0 for no effect and ±100 for the full control effect
#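 Single-point screen (50 µM final compound) in Neuro2A cells stimulated 20 min with 6 nM IGF at 37 deg C. After lysis, Ser473-phosphorylated Akt read by HTRF (ex 330 nm, em 615/665 nm) as the 665/615 ratio.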
# CCT modulator – changes cytosolic chaperonin activity. 0.3% of 360,000 active. purified chaperonin ATPase assay, HTRF ADP detection, 30 min. AID 651819. activity change, % (concentration not given with the values), hits read low; in the data active = activity change below about -30%; also: % is scaled to controls: 0 for no effect and ±100 for the full control effect
#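 We incubate TRiC, 40 or 20 nM final, with library compounds at 76 uM and 10 uM ATP for 30 min at 37 °C. ADP formed is detected with Transcreener HTRF reagents after 30 min at room temperature.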
# TDP43 rescue – inhibitors of TDP-43 toxicity in yeast; TDP-43 expressing yeast growth rescue, BacTiter-Glo, 24 h; Potency, µM (highest dose often 46.1 µM), for inactives: at the top dose growth rescue (activation), usual class: activators; AID 652104; 1.8% of 410,000 active; also: potency is read from the fitted curve at half-maximal effect; % of control where 0% means no effect; nearly all actives have a fitted effect of over 50% in size
#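 Galactose-induced TDP-43 yeast, OD600=0.02, compound pinned; 24 hr, 30 deg C; BacTiter-Glo luminescence for growth. Inhibitors of TDP-43 toxicity read as activators.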
# Mito fusion act – inhibitors of mitochondrial division or activators of mitochondrial fusion; S. cerevisiae fusion-defective mutant growth rescue, CellTiterGlo 48 h; 0.23% of 320,000 active; Potency, µM (top dose mostly 46.1 µM), for the others: top-dose growth rescue (activation), actives largely listed as activators; AID 485298; also: potency is read from the fitted curve at half-maximal effect; % of control where 0% means no effect; nearly all actives have a fitted effect of over 45% in size
#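 S. cerevisiae fusion-defective temperature-sensitive mutants (e.g. fzo1-1, mgm1-5) grown 48 h at 37C in YPEG (ethanol/glycerol non-fermentable) medium with 23 nl compound per well; growth rescue read as CellTiterGlo luminescence.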
# Active calls of the source: *; i = inactive; ? = inconclusive; . = no result shown; [ ] = dose if it differs, or a comment. A selection: hits, their analogues and other compounds. The true share with any hit is near 2.5%. Unless noted, calls follow the shape of the dose curve; as a rule, active = well fitted curve in the direction sought with a large enough effect; inconclusive = small, poorly fitted or top-dose-only effect, or another doubt; inactive = no such curve, though single readings can be large; an effect the other way counts as inactive or inconclusive.
SMILES,aSyn yeast inh,Anesthetic bind,pAkt inh,CCT modulator,TDP43 rescue,Mito fusion act
CC(C)(C)c1ccc(C(=O)COC(=O)CN2C(=O)NC3(CCCC3)C2=O)cc1,7.4%,25.1µM*,i,-1.9,9.9%,-6.7%
O=C(Cn1ncc2ccsc2c1=O)N1CCN(c2ccc(Cl)cc2)CC1,-7.6%,2.6%,.,.,-5.3%,.
CC(=O)OC[C@@H]1O[C@H](CCO/N=C(\C)CCN2CCc3nc(-c4ccccc4)c(-c4ccccc4)cc3C2)C=C[C@@H]1OC(C)=O,.,1.8%[15.3 µM],.,.,.,.
O=C(O/N=C(\c1ccccc1)c1ccncc1)c1ccccc1Cl,?,-13.1%,i,-2.1,3.98µM*,1.7%
CCOC(=O)OCC1OC(C#Cc2ccccc2)C=CC1OC(=O)OCC (stereo not drawn),.,-1.5%[15.3 µM],.,.,.,.
Cc1ccc2c(C(=O)N3CCN(c4ccccc4)CC3)cc(-c3cccnc3)nc2c1C,9.9%,-2.6%,i,-42.7*,?,-1.7%
Cc1cc(C)c2c(-n3cccc3)nn(CC#N)c2n1,16.2%,-13.5%,i,-2.6,12.6µM*,0.0%
COC(=O)C/C=C\[C@@H](C)[C@@H](CO)NS(=O)(=O)c1ccc(C)cc1,.,-3.0%[15.3 µM],.,.,.,.
Cc1cnc(C(=O)OCC(=O)NC23CC4CC(CC(C4)C2)C3)cn1,-4.4%,10µM*,i,-0.9,-6.0%,-0.7%
Cc1[nH]nc(-c2ccc(O)cc2O)c1-c1ccc(Cl)cc1,1.2%,-13.0%,i,-0.7,20µM*,-22.7%
CN(C)c1nc(Cl)nc(N(C#N)CCOc2ccccc2)n1,0.5%,-5.3%,i,0.0,11.2µM*,-4.0%
COc1ccc(Cn2nnnc2C(c2ccccn2)N2CCN(c3ccc(O)cc3)CC2)cc1 (stereo not drawn),2.0%,.,.,.,.,.
O=C(CN1CCCN(Cc2ccccc2Cl)S1(=O)=O)Nc1ccc2c(c1)OCCO2,.,60.9%,.,.,?,.
Cc1nc(-c2ccc3c(c2)OCO3)cs1,-0.3%,?,i,0.9,26.5%,-4.5%
Cc1c(C(=O)N2CCOCC2)oc2ccc(Br)cc12,0.1%,.,i,-0.9,27.1%,5.4%
Cc1cccc(-c2nc(CSCC(=O)NCCc3ccc(Cl)cc3)c(C)o2)c1,.,-10.6%,.,.,25.1µM*,.
O=C(COC(=O)/C=C/c1ccc(Cl)cc1)NCCc1ccccc1,-1.1%,-9.6%,i,-0.2,3.5%,1.1%
O=C(c1cccc(COc2cccc3ccccc23)c1)N1CCCC1,17.1%,-23.6%,i,0.0,22.4µM*,?
CCC(=O)Nc1c(C(=O)N2CCN(c3ccccn3)CC2)cnn1-c1ccc(Cl)cc1,4.1%,1.1%,i,-56.9*,-5.7%,-3.7%
O=S(=O)(NCCSCc1c(Cl)cccc1Cl)c1ccc2c(c1)OCCO2,6.4%,47.9%,i,1.5,35.5µM*,-6.6%
COCCOC(=O)C1=C(C)NC(C)=C(C(=O)OC/C=C/c2ccccc2)C1c1cccc([N+](=O)[O-])c1 (stereo not drawn),20.9%,?,.,.,.,5.8µM*
Nc1c(C(=O)c2ccc(Cl)cc2)oc2ccccc12,1.3%,-1.8%,i,-0.9,15.0%,25.1µM*
Cc1ccc(C2OC34CCCCCC3C(C#N)(C(=N)O4)C2(C#N)C#N)cc1 (stereo not drawn),-29.9%,367.3%,i,0.7,1.26µM*,2.5%
CC(Cc1cccs1)NC(=O)Nc1ccccc1 (stereo not drawn),-10.5%,-18.5%,.,-0.9,-8.6%,1.6%
CCOc1ccccc1Nc1nc(-c2ccc(C)cc2)c(CC(=O)O)s1,.,-14.6%,.,.,8.9%,.
CC(Oc1cccnc1[N+](=O)[O-])C(=O)Nc1ccc(Cl)cn1 (stereo not drawn),-11.5%,.,i,-1.9,14.3%,5.6%
Clc1ccc(-c2nc3ccc(Br)cn3c2Cc2cccc(Cl)c2)cc1,2.5%,.,i,2.0,31.6µM*,.
O=C(O)c1ccccc1N=Nc1ccc(O)cc1,-7.7%,.,i,-2.9,22.3%,.
O=C(CSc1nc2ccccc2o1)NCc1ccc2c(c1)OCO2,0.4%,-14.6%,i,-0.6,14.1µM*,2.3%
